# In PubChem BioAssay (NCI):
# About 79,000 compounds went through this panel and 15% of them were active in at least one assay; those are over-represented in the sample as a whole. Unmarked numbers belong to inactive results. Active and inactive are the calls of the source. Cut-off read from the data, not from the text of the source: active = growth inhibition above about 70%; inactive = the rest.
# Experiments:
# [1] = NCI Yeast Anticancer Drug Screen. Data for the wt1 strain (AID 149);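 note: 0% = growth of vehicle-treated wt1 cultures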; conditions: S. cerevisiae wt1 strain (SPY 50644) growth inhibition, active compounds read high
# Outline: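 Yeast wt1 strain exposed to compounds; growth inhibition measured relative to vehicle-treated controls.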
# [2] = NCI Yeast Anticancer Drug Screen. Data for the rad50EPP+ strain (AID 151);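 note: 0% = growth of vehicle-treated control cultures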; conditions: S. cerevisiae rad50 mutant strain, active compounds read high
# Outline: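 Read-out is yeast growth inhibition relative to vehicle; cells used were the rad50EPP+ strain.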
# [3] = NCI Yeast Anticancer Drug Screen. Data for the mgt1 strain (AID 153); conditions: S. cerevisiae mgt1 mutant growth inhibition, active compounds read high
# Outline: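 Measured: inhibition of mgt1 yeast growth by compound, normalized to vehicle-treated cultures.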
# [4] = NCI Yeast Anticancer Drug Screen. Data for the rad50 strain (AID 155);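 note: 0% = growth of vehicle-only cultures of the same strain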; conditions: S. cerevisiae rad50 strain growth inhibition, active compounds read high
# Outline: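 Yeast carrying a defined DNA repair defect were exposed to test compounds, and growth was compared with vehicle-treated controls to give percent inhibition.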
# [5] = NCI Yeast Anticancer Drug Screen. Data for the mec2-1 strain (AID 157); conditions: S. cerevisiae mec2-1 strain, active compounds read high
# Outline: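 Using mec2-1 yeast: add compound, measure growth, express inhibition versus vehicle-treated cultures.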
# [6] = NCI Yeast Anticancer Drug Screen. Data for the rad14 strain (AID 159);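 note: 0% = growth of vehicle-treated control cultures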; conditions: S. cerevisiae rad14 strain growth inhibition, active compounds read high
# Outline: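 Yeast cells carrying a defined DNA-repair defect were exposed to compounds, and growth inhibition was calculated relative to vehicle-treated control cultures.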
# [7] = NCI Yeast Anticancer Drug Screen. Data for the sgs1 mgt1 strain (AID 161);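 note: 0% = growth of cultures given vehicle only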; conditions: S. cerevisiae sgs1 mgt1 strain, active compounds read high
# Outline: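 Compounds are added to genetically altered yeast, and growth is compared with cultures given vehicle alone to give percent inhibition.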
# [8] = NCI Yeast Anticancer Drug Screen. Data for the CLN2oe strain (AID 163);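 note: 0% = growth of vehicle-only control cultures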; conditions: S. cerevisiae CLN2oe strain, active compounds read high
# Outline: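 Whole-cell yeast growth assay. A strain engineered for altered cell-cycle control received compound, and inhibition relative to vehicle-treated cultures was recorded.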
# [9] = NCI Yeast Anticancer Drug Screen. Data for the cln2 rad14 strain (AID 165);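 note: 0% = growth equal to vehicle treated cultures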; conditions: S. cerevisiae cln2 rad14 strain, active compounds read high
# Outline: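 Yeast strain cln2 rad14, bearing defects in cell cycle control and DNA repair, serves as the test system; values reflect growth inhibition compared with vehicle.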
# [10] = NCI Yeast Anticancer Drug Screen. Data for the bub3 strain (AID 167); conditions: S. cerevisiae bub3 mutant strain, active compounds read high
# Outline: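 Compounds were applied to a genetically altered yeast strain carrying a cell-cycle control defect. Growth inhibition was scored against vehicle-treated controls.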
# [11] = NCI Yeast Anticancer Drug Screen. Data for the wt2 strain (AID 169);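 note: 0% = growth of vehicle-treated yeast cultures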; conditions: S. cerevisiae wt2 strain growth inhibition, active compounds read high
# Outline: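 Treated yeast vs. vehicle-treated yeast: growth inhibition determined.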
# [12] = NCI Yeast Anticancer Drug Screen. Data for the mlh1 strain (AID 171);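 note: 0% = growth of vehicle-treated control cultures of the same strain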; conditions: S. cerevisiae mlh1 strain growth inhibition, active compounds read high
# Outline: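 A yeast strain with a defined genetic lesion serves as the test organism. Cultures receive compound or vehicle, and growth is measured.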
# [13] = NCI Yeast Anticancer Drug Screen. Data for the sgs1 strain (AID 173);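 note: 0% = growth of vehicle-only control cultures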; conditions: S. cerevisiae sgs1 mutant, active compounds read high
# Outline: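 A genetically defined yeast mutant is incubated with the test compound, and its growth is compared to that of the same strain given vehicle.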
# [14] = NCI Yeast Anticancer Drug Screen. Data for the mlh1 rad18 strain (AID 175); conditions: S. cerevisiae mlh1 rad18 strain growth inhibition, active compounds read high
# Outline: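 Steps: expose repair-defective yeast to compound; measure growth; express inhibition against vehicle-treated controls.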
# [15] = NCI Yeast Anticancer Drug Screen. Data for the rad18 strain (AID 177); conditions: S. cerevisiae rad18 mutant growth inhibition, active compounds read high
# Outline: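 Measured value is growth inhibition of a yeast strain bearing a DNA repair alteration, referenced to vehicle-treated cells.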
# [16] = at 5.0 µM (retest, dose inferred, filed as 0.5)
# [17] = at 50.0 µM (retest, dose inferred, filed as 5.0)
smiles,measurement,setting,value
c1ccc(C2=NNC3c4ccccc4-c4ccccc4N3C2)cc1 (stereo unspecified),growth inhibition,[1]; at 1.2 µM,-4%
same,growth inhibition,[1]; at 3.7 µM,-5%
same,growth inhibition,[1]; at 11.0 µM,-3%
same,growth inhibition,[1]; at 33.0 µM,0%
same,growth inhibition,[1]; at 100.0 µM,10%
same,growth inhibition,[2]; at 1.2 µM,-2%
same,growth inhibition,[2]; at 3.7 µM,1%
same,growth inhibition,[2]; at 11.0 µM,5%
same,growth inhibition,[2]; at 33.0 µM,27%
same,growth inhibition,[2]; at 100.0 µM,35%
same,growth inhibition,[3]; at 1.2 µM,-1%
same,growth inhibition,[3]; at 3.7 µM,8%
same,growth inhibition,[3]; at 11.0 µM,-4%
same,growth inhibition,[3]; at 33.0 µM,-2%
same,growth inhibition,[3]; at 100.0 µM,47%
same,growth inhibition,[4]; at 1.2 µM,0%
same,growth inhibition,[4]; at 3.7 µM,9%
same,growth inhibition,[4]; [16],16%
same,growth inhibition,[4]; at 11.0 µM,11%
same,growth inhibition,[4]; at 33.0 µM,33%
same,growth inhibition,[4]; [17],67%
same,growth inhibition,[4]; at 50.0 µM,84.9% (active)
same,growth inhibition,[4]; at 100.0 µM,92% (active)
same,growth inhibition,[5]; at 1.2 µM,1%
same,growth inhibition,[5]; at 3.7 µM,2%
same,growth inhibition,[5]; [16],6%
same,growth inhibition,[5]; at 11.0 µM,3%
same,growth inhibition,[5]; at 33.0 µM,5%
same,growth inhibition,[5]; [17],7%
same,growth inhibition,[5]; at 50.0 µM,12.4%
same,growth inhibition,[5]; at 100.0 µM,43%
same,growth inhibition,[6]; at 1.2 µM,-5%
same,growth inhibition,[6]; at 3.7 µM,-11%
same,growth inhibition,[6]; at 11.0 µM,0%
same,growth inhibition,[6]; at 33.0 µM,8%
same,growth inhibition,[6]; at 100.0 µM,26%
same,growth inhibition,[7]; [16],6%
same,growth inhibition,[7]; [17],35%
same,growth inhibition,[7]; at 50.0 µM,1.35%
same,growth inhibition,[8]; at 1.2 µM,0%
same,growth inhibition,[8]; at 3.7 µM,-5%
same,growth inhibition,[8]; at 11.0 µM,-3%
same,growth inhibition,[8]; at 33.0 µM,1%
same,growth inhibition,[8]; at 100.0 µM,8%
same,growth inhibition,[9]; [16],-122%
same,growth inhibition,[9]; [17],38%
same,growth inhibition,[9]; at 50.0 µM,19.5%
same,growth inhibition,[10]; at 1.2 µM,2%
same,growth inhibition,[10]; at 3.7 µM,-14%
same,growth inhibition,[10]; [16],1%
same,growth inhibition,[10]; at 11.0 µM,5%
same,growth inhibition,[10]; at 33.0 µM,11%
same,growth inhibition,[10]; [17],55%
same,growth inhibition,[10]; at 50.0 µM,41%
same,growth inhibition,[10]; at 100.0 µM,42%
same,growth inhibition,[11]; at 1.2 µM,-6%
same,growth inhibition,[11]; at 3.7 µM,-5%
same,growth inhibition,[11]; at 11.0 µM,-6%
same,growth inhibition,[11]; at 33.0 µM,1%
same,growth inhibition,[11]; at 100.0 µM,68%
same,growth inhibition,[12]; at 1.2 µM,-1%
same,growth inhibition,[12]; at 3.7 µM,9%
same,growth inhibition,[12]; at 11.0 µM,2%
same,growth inhibition,[12]; at 33.0 µM,19%
same,growth inhibition,[12]; at 100.0 µM,58%
same,growth inhibition,[13]; at 1.2 µM,-3%
same,growth inhibition,[13]; at 3.7 µM,-4%
same,growth inhibition,[13]; at 11.0 µM,-5%
same,growth inhibition,[13]; at 33.0 µM,2%
same,growth inhibition,[13]; at 100.0 µM,16%
same,growth inhibition,[14]; [16],11%
same,growth inhibition,[14]; [17],50%
same,growth inhibition,[14]; at 50.0 µM,34%
same,growth inhibition,[15]; at 1.2 µM,0%
same,growth inhibition,[15]; at 3.7 µM,0%
same,growth inhibition,[15]; at 11.0 µM,-2%
same,growth inhibition,[15]; at 33.0 µM,7%
same,growth inhibition,[15]; at 100.0 µM,55%
O=CC(=C(I)I)c1ccccc1,growth inhibition,[1]; at 1.2 µM,15%
same,growth inhibition,[1]; at 3.7 µM,41%
same,growth inhibition,[1]; at 11.0 µM,88% (active)
same,growth inhibition,[1]; at 33.0 µM,99% (active)
same,growth inhibition,[1]; at 100.0 µM,90% (active)
same,growth inhibition,[2]; at 1.2 µM,91% (active)
same,growth inhibition,[2]; at 3.7 µM,96% (active)
same,growth inhibition,[2]; at 11.0 µM,97% (active)
same,growth inhibition,[2]; at 33.0 µM,98% (active)
same,growth inhibition,[2]; at 100.0 µM,99% (active)
same,growth inhibition,[3]; at 1.2 µM,17%
same,growth inhibition,[3]; at 3.7 µM,50%
same,growth inhibition,[3]; at 11.0 µM,98% (active)
same,growth inhibition,[3]; at 33.0 µM,99% (active)
same,growth inhibition,[3]; at 100.0 µM,93% (active)
same,growth inhibition,[4]; at 1.2 µM,93% (active)
same,growth inhibition,[4]; at 3.7 µM,95% (active)
same,growth inhibition,[4]; [16],97% (active)
same,growth inhibition,[4]; at 11.0 µM,97% (active)
same,growth inhibition,[4]; at 33.0 µM,99% (active)
same,growth inhibition,[4]; [17],100% (active)
same,growth inhibition,[4]; at 50.0 µM,85.7% (active)
same,growth inhibition,[4]; at 100.0 µM,97% (active)
same,growth inhibition,[5]; at 1.2 µM,28%
same,growth inhibition,[5]; at 3.7 µM,67%
same,growth inhibition,[5]; [16],33%
same,growth inhibition,[5]; at 11.0 µM,99% (active)
same,growth inhibition,[5]; at 33.0 µM,99% (active)
same,growth inhibition,[5]; [17],99% (active)
same,growth inhibition,[5]; at 50.0 µM,88.9% (active)
same,growth inhibition,[5]; at 100.0 µM,97% (active)
same,growth inhibition,[6]; at 1.2 µM,20%
same,growth inhibition,[6]; at 3.7 µM,38%
same,growth inhibition,[6]; at 11.0 µM,73% (active)
same,growth inhibition,[6]; at 33.0 µM,99% (active)
same,growth inhibition,[6]; at 100.0 µM,86% (active)
same,growth inhibition,[7]; [16],43%
same,growth inhibition,[7]; [17],99% (active)
same,growth inhibition,[7]; at 50.0 µM,90.8% (active)
same,growth inhibition,[8]; at 1.2 µM,-1%
same,growth inhibition,[8]; at 3.7 µM,-3%
same,growth inhibition,[8]; at 11.0 µM,23%
same,growth inhibition,[8]; at 33.0 µM,98% (active)
same,growth inhibition,[8]; at 100.0 µM,98% (active)
same,growth inhibition,[9]; [16],2%
same,growth inhibition,[9]; [17],100% (active)
same,growth inhibition,[9]; at 50.0 µM,91.5% (active)
same,growth inhibition,[10]; at 1.2 µM,-6%
same,growth inhibition,[10]; at 3.7 µM,-4%
same,growth inhibition,[10]; [16],-17%
same,growth inhibition,[10]; at 11.0 µM,27%
same,growth inhibition,[10]; at 33.0 µM,99% (active)
same,growth inhibition,[10]; [17],100% (active)
same,growth inhibition,[10]; at 50.0 µM,92.2% (active)
same,growth inhibition,[10]; at 100.0 µM,99% (active)
same,growth inhibition,[11]; at 1.2 µM,4%
same,growth inhibition,[11]; at 3.7 µM,5%
same,growth inhibition,[11]; at 11.0 µM,38%
same,growth inhibition,[11]; at 33.0 µM,99% (active)
same,growth inhibition,[11]; at 100.0 µM,99% (active)
same,growth inhibition,[13]; at 1.2 µM,56%
same,growth inhibition,[13]; at 3.7 µM,79% (active)
same,growth inhibition,[13]; at 11.0 µM,99% (active)
same,growth inhibition,[13]; at 33.0 µM,99% (active)
same,growth inhibition,[13]; at 100.0 µM,99% (active)
same,growth inhibition,[14]; [16],18%
same,growth inhibition,[14]; [17],100% (active)
same,growth inhibition,[14]; at 50.0 µM,93.1% (active)
same,growth inhibition,[15]; at 1.2 µM,50%
same,growth inhibition,[15]; at 3.7 µM,72% (active)
same,growth inhibition,[15]; at 11.0 µM,96% (active)
same,growth inhibition,[15]; at 33.0 µM,98% (active)
same,growth inhibition,[15]; at 100.0 µM,95% (active)
Nc1cccc2cc(Cl)cnc12,growth inhibition,[1]; at 1.2 µM,-26%
same,growth inhibition,[1]; at 3.7 µM,-26%
same,growth inhibition,[1]; at 11.0 µM,-28%
same,growth inhibition,[1]; at 33.0 µM,-23%
same,growth inhibition,[1]; at 100.0 µM,63%
same,growth inhibition,[2]; at 1.2 µM,-3%
same,growth inhibition,[2]; at 3.7 µM,5%
same,growth inhibition,[2]; at 11.0 µM,11%
same,growth inhibition,[2]; at 33.0 µM,39%
same,growth inhibition,[2]; at 100.0 µM,76% (active)
same,growth inhibition,[3]; at 1.2 µM,-2%
same,growth inhibition,[3]; at 3.7 µM,-2%
same,growth inhibition,[3]; at 11.0 µM,7%
same,growth inhibition,[3]; at 33.0 µM,10%
same,growth inhibition,[3]; at 100.0 µM,64%
same,growth inhibition,[4]; at 1.2 µM,18%
same,growth inhibition,[4]; at 3.7 µM,24%
same,growth inhibition,[4]; [16],62%
same,growth inhibition,[4]; at 11.0 µM,31%
same,growth inhibition,[4]; at 33.0 µM,47%
same,growth inhibition,[4]; [17],98% (active)
same,growth inhibition,[4]; at 50.0 µM,71% (active)
same,growth inhibition,[4]; at 100.0 µM,87% (active)
same,growth inhibition,[5]; at 1.2 µM,12%
same,growth inhibition,[5]; at 3.7 µM,10%
same,growth inhibition,[5]; [16],53%
same,growth inhibition,[5]; at 11.0 µM,13%
same,growth inhibition,[5]; at 33.0 µM,7%
same,growth inhibition,[5]; [17],98% (active)
same,growth inhibition,[5]; at 50.0 µM,20.9%
